Assay results taken from PubChem BioAssay (NCATS).
“And” between values parts separate entries of the source, which are not always exact repeats. Equal entries are not always repeated. Inconclusive results are not listed. Where a call stands in place of a potency, no number is given. A structure can be active in one record and inactive in another. The source made the active and inactive calls. The call rests on the fitted dose curve; in most records, active means well fitted curve in the direction sought with a large enough effect; inconclusive means small, poorly fitted or top-dose-only effect, or another doubt; inactive means no such curve, though single readings can be large; an effect the other way counts as inactive or inconclusive.

Tests used:
[1] = biological target: Cytochrome P450 2C9 (Homo sapiens) (UniProt P11712); test: qHTS Assay for Inhibitors and Substrates of Cytochrome P450 2C9 (AID 883); further: nearly all actives have a fitted effect of over 60% in size; further: potency means the concentration at half of the fitted maximal effect
How it was run: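 Luminescent read-out of deoxyluciferin hydroxylation, normalized to 57uM sulphaphenazole (AC100). Reaction: 10nM enzyme, 100uM Luciferin-H (equal to KM), 25mM KPO4, 10 min compound preincubation, then 60 min with NADPH regeneration, both at 37C.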

[2] = biological target: Cytochrome P450 3A4 (Homo sapiens) (UniProt P08684); test: qHTS Assay for Inhibitors and Substrates of Cytochrome P450 3A4 (AID 884); further: nearly all actives have a fitted effect of over 50% in size; further: potency means the concentration at half of the fitted maximal effect; on activity change, negative = inhibition: series mostly up to about 57 µM
How it was run: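 20 nM human CYP3A4 with 25 uM Luciferin-PPXE (at KM) in 200 mM KPO4, preincubated 10 min with compound; NADPH regeneration started a 60 min RT reaction. Luciferin detected by luminescence, normalized to 57 uM ketoconazole as full inhibition.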

[3] = biological target: Cytochrome P450 2D6 (Homo sapiens) (UniProt P10635); test: qHTS Assay for Inhibitors and Substrates of Cytochrome P450 2D6 (AID 891);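 further: luciferin methyl ether substrate demethylated by CYP2D6 with NADPH regeneration; nearly all actives have a fitted effect of over 60% in size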
How it was run: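 Human CYP2D6 (5 nM) with 30 uM Luciferin-ME EGE (at Km) in 100 mM KPO4, compound preincubated 10 min, then NADPH regeneration system for 60 min at room temperature. Luciferin read by luminescence; normalized to 1.43 uM quinidine.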

[4] = biological target: Cytochrome P450 2C19 (Homo sapiens) (UniProt P33261); test: qHTS Assay for Inhibitors and Substrates of Cytochrome P450 2C19 (AID 899); further: nearly all actives have a fitted effect of over 60% in size; further: potency means the concentration at half of the fitted maximal effect
How it was run: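 Luminescence readout of luciferin formed from 10uM Luciferin-H EGE (KM level) by 5 nM CYP2C19 in 50mM KPO4. 60 min NADPH-driven reaction at 37C after 10 min compound preincubation; data scaled to 57uM ketoconazole inhibition.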

[5] = biological target: Cytochrome P450 3A4 (Homo sapiens) (UniProt P08684); test: qHTS Assay for Activators of Cytochrome P450 3A4 (AID 885); further: nearly all actives have a fitted effect of over 65% in size
How it was run: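 Human CYP3A4 (20 nM) with Luciferin-PPXE at 25 uM (its KM) in 200 mM KPO4; 10 min compound preincubation, then NADPH regeneration and 60 min reaction at RT. Luciferin read by luminescence; normalized to 57 uM ketoconazole full inhibition.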

Cytochrome P450 3A4 (Homo sapiens), sequence (P08684 whole entry, looked up): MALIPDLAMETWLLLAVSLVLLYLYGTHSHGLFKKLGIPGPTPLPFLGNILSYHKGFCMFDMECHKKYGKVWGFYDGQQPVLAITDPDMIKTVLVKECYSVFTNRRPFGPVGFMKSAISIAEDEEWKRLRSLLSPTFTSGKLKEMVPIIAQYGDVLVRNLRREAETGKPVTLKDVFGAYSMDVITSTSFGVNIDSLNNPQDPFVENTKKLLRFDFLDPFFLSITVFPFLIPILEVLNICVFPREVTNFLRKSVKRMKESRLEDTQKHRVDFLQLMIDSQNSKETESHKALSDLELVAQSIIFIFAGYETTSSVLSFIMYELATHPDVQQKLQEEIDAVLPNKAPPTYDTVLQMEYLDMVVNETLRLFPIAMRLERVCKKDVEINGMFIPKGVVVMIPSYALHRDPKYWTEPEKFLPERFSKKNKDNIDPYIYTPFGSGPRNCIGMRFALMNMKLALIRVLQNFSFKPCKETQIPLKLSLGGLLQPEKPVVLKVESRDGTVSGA
Cytochrome P450 2C9 (Homo sapiens), sequence (P11712 whole entry, looked up): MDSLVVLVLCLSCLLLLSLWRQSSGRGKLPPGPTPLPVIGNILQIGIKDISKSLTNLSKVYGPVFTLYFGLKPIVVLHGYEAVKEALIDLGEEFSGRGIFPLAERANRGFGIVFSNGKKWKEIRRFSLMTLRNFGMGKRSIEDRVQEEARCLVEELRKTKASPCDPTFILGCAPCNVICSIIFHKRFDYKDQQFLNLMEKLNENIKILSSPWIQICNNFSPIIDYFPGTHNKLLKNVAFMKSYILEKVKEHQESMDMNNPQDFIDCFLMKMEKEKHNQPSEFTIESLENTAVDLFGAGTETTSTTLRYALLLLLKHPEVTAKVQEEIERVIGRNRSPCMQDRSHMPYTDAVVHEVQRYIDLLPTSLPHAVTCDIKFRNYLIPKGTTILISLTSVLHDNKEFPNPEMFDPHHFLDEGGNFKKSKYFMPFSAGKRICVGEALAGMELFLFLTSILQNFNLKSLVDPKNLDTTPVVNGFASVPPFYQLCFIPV
Cytochrome P450 2C19 (Homo sapiens), sequence (P33261 whole entry, looked up): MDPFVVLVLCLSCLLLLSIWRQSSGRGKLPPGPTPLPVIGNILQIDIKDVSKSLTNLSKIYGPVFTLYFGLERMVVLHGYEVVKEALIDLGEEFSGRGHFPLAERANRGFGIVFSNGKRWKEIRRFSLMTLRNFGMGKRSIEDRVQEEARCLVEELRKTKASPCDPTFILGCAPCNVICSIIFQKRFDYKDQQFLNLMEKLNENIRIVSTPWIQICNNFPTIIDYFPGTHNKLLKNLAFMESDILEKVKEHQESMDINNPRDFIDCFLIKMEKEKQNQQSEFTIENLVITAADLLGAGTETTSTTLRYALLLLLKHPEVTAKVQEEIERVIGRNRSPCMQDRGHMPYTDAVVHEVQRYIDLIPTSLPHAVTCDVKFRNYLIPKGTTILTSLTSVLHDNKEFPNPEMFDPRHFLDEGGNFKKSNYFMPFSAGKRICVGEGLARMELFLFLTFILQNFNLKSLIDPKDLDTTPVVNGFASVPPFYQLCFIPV
Cytochrome P450 2D6 (Homo sapiens), sequence (P10635 whole entry, looked up): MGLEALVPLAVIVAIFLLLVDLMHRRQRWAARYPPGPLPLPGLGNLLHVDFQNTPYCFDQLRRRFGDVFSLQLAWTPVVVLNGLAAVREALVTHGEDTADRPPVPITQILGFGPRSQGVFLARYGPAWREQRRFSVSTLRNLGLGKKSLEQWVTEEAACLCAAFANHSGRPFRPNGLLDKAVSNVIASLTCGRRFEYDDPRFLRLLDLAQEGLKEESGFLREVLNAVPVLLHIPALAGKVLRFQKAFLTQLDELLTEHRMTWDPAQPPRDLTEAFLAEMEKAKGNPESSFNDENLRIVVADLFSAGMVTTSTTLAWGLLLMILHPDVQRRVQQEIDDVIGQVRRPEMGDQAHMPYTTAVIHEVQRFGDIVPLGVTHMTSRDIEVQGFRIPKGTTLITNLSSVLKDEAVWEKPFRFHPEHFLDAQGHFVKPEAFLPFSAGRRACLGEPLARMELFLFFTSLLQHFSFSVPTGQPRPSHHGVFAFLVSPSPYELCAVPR

Compound | Potency [1] | activity change, negative = inhibition [2] | Potency [3] | Potency [4] | Potency [2] | Potency [5] | activity change, positive = activation [5]
CC(=O)OCC1OC(C#Cc2ccc(Cl)cc2)C=CC1OC(C)=O (configuration not stated) | inactive | -14.6% [at 11.4 µM] (inactive) and -6.86% [at 11.4 µM] (inactive) | inactive | 1 µM (active) and inactive |  |  | 
CCOC(=O)OCC1OC(C#CC(C)(C)C)C=CC1OC(=O)OCC (configuration not stated) | inactive | -18.5% [at 11.4 µM] (inactive) | inactive | 2.51 µM (active) |  |  | 
CC1CCC(C(=O)O)NC1c1cccc(N2CCCC2=O)c1 (configuration not stated) | inactive | -12.3% [at 11.4 µM] (inactive) | inactive | inactive |  |  | 
CCOC(=O)OCC1OC(c2ccc(C(C)=O)cc2)C=CC1OC(=O)OCC (configuration not stated) | inactive | -24.1% [at 11.4 µM] (inactive) | inactive | inactive |  |  | 
C#CC(C)OC(=O)c1nnc2c3ccccc3n(COC)c2n1 (configuration not stated) | inactive | -23.2% [at 11.4 µM] (inactive) | inactive | inactive |  |  | 
CC1CCC2C(=O)N3C(CCC(C)C3c3ccc(-c4ccco4)cc3)C(=O)N2C1c1ccc(-c2ccco2)cc1 (configuration not stated) | inactive | -11.9% [at 11.4 µM] (inactive) | inactive | inactive |  |  | 
C=CCOC(=O)C(C(C)=O)C(NC(=O)OC)c1cccc(C)c1 (configuration not stated) | inactive |  | inactive | 0.794 µM (active) | 2.51 µM (active) |  | 
CN1CCc2nc(-c3ccccc3)c(-c3ccccc3)cc2C1 | inactive | -24.2% [at 11.4 µM] (inactive) | inactive | inactive |  |  | 
CC1(C)OC(C(O)(c2cccc3c2oc2ccccc23)c2cccc3c2oc2ccccc23)C(C(O)(c2cccc3c2oc2ccccc23)c2cccc3c2oc2ccccc23)O1 (configuration not stated) | inactive | -15.2% [at 11.4 µM] (inactive) | inactive | inactive |  |  | 
COC(=O)NC(CC(C)=O)c1ccc(Cl)cc1 (configuration not stated) | inactive | -19.1% [at 11.4 µM] (inactive) | inactive | inactive |  |  | 
O=Cc1ccc(OC2C=CC(c3ccccc3)OC2CO)cc1 (configuration not stated) | inactive | -9.85% [at 11.4 µM] (inactive) | inactive | inactive |  |  | 
COc1ccc(OC)c(C2OCCC=CC2C)c1 (configuration not stated) | inactive | -16.9% [at 11.4 µM] (inactive) | inactive | inactive |  |  | 
Cc1cc(=O)oc2cc(OC3C=CC(C#CC(C)(C)C)OC3CO)ccc12 (configuration not stated) | inactive | -2.04% [at 11.4 µM] (inactive) | inactive | inactive |  |  | 
C=CCOCC1CN2C(CCC(C)C2c2ccc(Br)cc2)C(=O)O1 (configuration not stated) | inactive | -11.7% [at 11.4 µM] (inactive) | inactive | inactive |  |  | 
C=C(C)CC1(c2ccccc2)Oc2ccccc2-c2nc3cc(Cl)c(Cl)cc3nc21 (configuration not stated) | inactive | -4.89% [at 11.4 µM] (inactive) | inactive | inactive |  |  | 
COC(=O)C1C(C)OC(=O)NC1c1ccccc1 (configuration not stated) | inactive | -16.6% [at 11.4 µM] (inactive) |  | inactive |  |  | 
C=C(C)C(O)C(CC/C=C(\C)C(=O)OCC)OC (configuration not stated) | inactive | -25.2% [at 11.4 µM] (inactive) |  | inactive |  |  | 
O=C1/C(=C/c2ccccc2)Oc2ccccc21 | inactive | -8.26% [at 11.4 µM] (inactive) | inactive | inactive |  |  | 
COC1C(O)COC1/C=C/c1ccccc1 (configuration not stated) | inactive | -19.7% [at 11.4 µM] (inactive) | inactive | inactive |  |  | 
CCCC/C=C/C(NC(=O)c1ccc(C(F)(F)F)cc1)c1ccccc1 (configuration not stated) | 2 µM (active) |  |  |  |  | inactive | 
CO[C@H]1COC(=O)C/C=C\[C@H](C)[C@@H](OC)COC(=O)[C@H](C)COC(=O)C/C=C\[C@@H]1C | inactive |  |  |  |  |  | -33.7% [at 11.4 µM] (inactive)
CCOC(=O)[C@]1(C(NC(=O)OC)c2ccco2)CCCC1=O (some centres not stated) | inactive | -19.8% [at 11.4 µM] (inactive) | inactive | inactive |  |  | 
CC12C=C(/C=C/C=C/c3ccco3)C(C)(C1)C(/C=C/c1ccco1)CC2=O (configuration not stated) | inactive | 5.62% [at 11.4 µM] (inactive) | inactive | inactive |  |  | 
O=C(/C=N/O)NCCCCNC(=O)/C=N/O | inactive | -14.7% [at 11.4 µM] (inactive) | inactive | inactive |  |  | 
COC(=O)NC(CC(C)=O)c1cccc(F)c1 (configuration not stated) | inactive | -53.6% [at 11.4 µM] (inactive) | inactive | inactive |  |  | 
CC(O)CCCCCCC/C=C/C=C/C(N)=O (configuration not stated) | inactive | -10.1% [at 11.4 µM] (inactive) | inactive | inactive |  |  | 
CC1CCC2C(=O)N3C(CCC(C)[C@@H]3c3ccc(-c4ccco4)cc3)C(=O)N2C1c1cccc(N2CCCC2=O)c1 (some centres not stated) | inactive | 13.4% [at 11.4 µM] (inactive) | inactive | inactive |  |  | 
